Z-score data for 35 compounds are collected here from PubChem BioAssay.

The test is described as follows: adipocyte viability effects, profiling panel, cell-based, 3T3-L1 adipocytes, calcein-AM fluorescence, 48 h, basal (AID 1163). Also: test concentration not given here. To be noted: 3T3-L1 adipocytes viability, higher = more signal.
For the compound `COc1ccc(C#Cc2ccc3c(c2)[C@]2(C(=O)N3)[C@H](C(=O)N3CCN(c4ncccn4)CC3)[C@H]3C(=O)O[C@H](c4ccccc4)[C@H](c4ccccc4)N3[C@@H]2c2ccc(O)cc2)cc1`, the z-score is 0.583.

Regarding `CCCC[C@H]1C[C@@H]1[C@@H]1N(P(=O)(c2ccccc2)c2ccccc2)[C@](CO)(c2ccccc2)CC12CC2`, the z-score was -0.0661.

As to `O=C(N1CCCCC1)[C@]1(CCS(=O)(=O)c2ccccc2)N=C(c2ccc(OCCCO)cc2)O[C@@H]1c1ccccc1`, the z-score was 1.68.

Consider `OCCCc1cc[n+](Cc2cccc(OC(F)(F)F)c2)cc1`, for which the z-score is 0.997.

Take `COc1ccc([Si](C)(C)[C@H]2[C@H](CC(=O)N3CCC[C@H]3CO)O[C@@]3(C(=O)N(Cc4cccc(N5CCC5=O)c4)c4ccccc43)[C@@H]2C)cc1`: the z-score was 1.57.

As to `CCCNC(=O)[C@@]1(c2ccc([N+](=O)[O-])cc2)CC(=O)N(CC23CC4CC(CC(C4)C2)C3)[C@@H]1c1ccc(CO)cc1I`, the z-score was -0.738.

Take `CCCNC(=O)[C@@]1(C)c2ccccc2C(=O)N(Cc2cc(F)cc(C(F)(F)F)c2)[C@H]1c1ccc(CO)cc1`: the z-score was 0.237.

Regarding `C=C[C@H](C)[C@H](OC(=O)Nc1ccc(OC)cc1)c1ccc(O)c2ccccc12`, the z-score was 0.256.

With `O=c1cccc(-c2ccccc2)o1`, the z-score is 0.0455.

`CC1CC/C=C\[C@H]2OC34C=CCN(Cn5nnc6ccccc65)C(=O)[C@H]3N(CCCO)C(=O)[C@@H]4C2C(=O)O1` (stereo not given in full): the z-score is 1.5.

Take `COc1ccc(C#Cc2ccc3c(c2)[C@]2(C(=O)N3)[C@H](c3ccc(OCCO)cc3)N3[C@H](c4ccccc4)[C@H](c4ccccc4)OC(=O)[C@H]3[C@@H]2C(=O)Nc2nc3ccccc3s2)cc1`: the z-score is 0.292.

For the compound `C=C(C(=O)CC[C@H](OC(=O)c1cccnc1)c1ccccc1OCCO)C(C)C`, the z-score was -0.602.

`C=CC[C@@]1(C(=O)NCCN2CCOCC2)N=C(c2ccc(OCCCO)cc2)O[C@@H]1c1ccccc1CN=[N+]=[N-]`: the z-score is 1.56.

Turning to `C=CCOC(=O)[C@H]1[C@@H]2C(=O)O[C@@H](c3ccccc3)[C@@H](c3ccccc3)N2[C@@H](c2ccc(OCCOC(=O)[C@@H]3C[C@@H]4C(=O)NCC(=O)N4[C@@H]3c3ccc(O)cc3)cc2)[C@]12C(=O)Nc1ccc(I)cc12`, the z-score is -0.907.

Take `CCOC(=O)C[C@H]1[C@H](OC(=O)c2ccc(C(=O)c3ccccc3)cc2)[C@@H](NC(=O)c2ccc3ccccc3n2)c2cc(OCCCO)ccc2N1C(=O)c1ccc2ccccc2n1`: the z-score was -0.402.

As for `C=CCC(OC(C)=O)[C@@H]1[C@@H](N(Cc2ccc(-c3cccc(C(F)(F)F)c3)o2)C(=O)Cc2ccc(OC)cc2)c2cc(OCCCO)ccc2N1C(=O)Cc1ccc(OC)cc1` (stereo not given in full), the z-score was 1.38.

Take `C=CCC(OC(C)=O)[C@@H]1[C@@H](N(Cc2ccc(-c3ccccc3)cc2)C(=O)c2ccc(C)cc2)c2cc(OCCCO)ccc2N1C(=O)Cc1ccc(OC)cc1` (stereo not given in full): the z-score is 0.705.

Take `C=C(COC)C(=O)CC[C@@H](OC(=O)c1ccccc1-c1ccccc1C(=O)O)c1ccc(CO)o1`: the z-score was -0.736.

For `CN(C)CCCC[C@@H]1NC(=O)[C@@H]2C[C@H](C(=O)NCCCCCN)[C@H](c3ccc(O)cc3)N2C1=O`, the z-score is 0.177.

For `CN(C)CCCN1C(=O)[C@@]2(c3ccc([N+](=O)[O-])cc3)CC(=O)N(C3CCCCC3)[C@@H]2c2ccc(CO)cc21`, the z-score was 0.962.

Turning to `O=C1C2C=CC(C(O)c3cccc4ccccc34)N(n3cnnc3)C2C(=O)N1Cc1ccccc1` (stereo not given), the z-score is -0.06.

As to `COCCCNC(=O)[C@]1(Cc2ccccc2N=[N+]=[N-])N=C(c2ccc(OCCCO)cc2)O[C@@H]1c1ccccc1CN=[N+]=[N-]`, the z-score was 1.63.

In the case of `C=C(COC)C(=O)CC[C@H](OC(=O)c1cccnc1)c1ccccc1OCCO`, the z-score was -0.751.

As to `CCOC(=O)N1C(c2ccc(OCCCO)cc2)=NC(C(=O)OC)N1C(=O)OCC` (stereo not given), the z-score is 0.69.

For `C=CCOC(=O)[C@H]1[C@@H]2C(=O)O[C@@H](c3ccccc3)[C@@H](c3ccccc3)N2[C@@H](c2ccc(OCCOC(=O)[C@H]3C[C@H]4C(=O)N[C@@H](CCCC[N+](C)(C)C)C(=O)N4[C@H]3c3ccc(O)cc3)cc2)[C@]12C(=O)Nc1ccccc12`, the z-score was 0.6.

Take `CC(C)N1C(=O)c2ccccc2[C@](C)(C(=O)NCCCN(C)C)[C@@H]1c1ccc(CO)cc1`: the z-score is 0.302.

As to `C=CCC(OC(C)=O)[C@@H]1[C@@H](N(Cc2ccc(-c3ccccc3)cc2)C(=O)c2ccc(C)cc2)c2cc(OCCCO)ccc2N1C(=O)c1ccc2ccccc2n1` (stereo not given in full), the z-score was 0.389.

As for `COC(=O)[C@@]1(Cc2ccc(F)cc2)[C@H]2c3cc(C(=O)N4CCCC4)n(Cc4ccc(Cl)c(C(F)(F)F)c4)c3C[C@H]2CN1C(=O)c1ccccc1`, the z-score is -0.286.

On to `COCCCNC(=O)[C@@]1(Cc2ccccc2I)c2ccccc2C(=O)N(Cc2ccccc2)[C@H]1c1ccc(CO)cc1`, for which the z-score is 0.387.

With `CC(=O)NCCCC[C@@H]1NC(=O)[C@@H]2C[C@H](C(=O)NCc3ccc(F)cc3)[C@H](c3ccc(O)cc3)N2C1=O`, the z-score was 0.347.

Take `CCOC(=O)C1=CC[C@@H](c2cccc(Cl)c2)N(S(=O)(=O)c2ccc(C)cc2)[C@H]1c1ccc(C#N)cc1`: the z-score was -1.03.

Turning to `CCCNC(=O)[C@@]1(C)c2ccccc2C(=O)N(Cc2cc(C(F)(F)F)cc(C(F)(F)F)c2)[C@H]1c1ccc(CO)cc1`, the z-score was 0.531.

For `COC(=O)c1c2oc(c1C(=O)OC)C(=O)N[C@H](Cc1ccccc1)Cn1nncc1C1(CCCCC1)NC(=O)N[C@H](CO)CC2`, the z-score is 0.0786.

On to `CN(C)CCCC[C@@H]1NC(=O)[C@@H]2C[C@H](C(=O)NCc3ccc(F)cc3)[C@H](c3cccc(OCCO)c3)N2C1=O`, for which the z-score is -0.0506.

`COc1ccc([Si](C)(C)[C@@H]2[C@@H](CCn3cc([C@H](O)c4ccccc4)nn3)O[C@]3(C(=O)N(C)c4ccccc43)[C@H]2C)cc1`: the z-score was 1.27.
